# From PubChem BioAssay (NCI)
# About 83,000 compounds went through this panel and 20% of them were active in at least one assay; those are over-represented in the sample as a whole.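 Values shown are percent growth following 48 h exposure of cells in 96-well plates to a single concentration of compound; below 10 was considered active.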 Values without a mark were called inactive. The source made the active and inactive calls.
# Key:
# Experiment in all cases: NCI-60 one-dose screen, 48 h (100 = growth as untreated, 0 = no growth, -100 = all killed)
# Details in all cases: 10 µM
# DU-145 prostate = test system: DU-145 prostate
# K-562 leukemia = test system: K-562 leukemia
# MALME-3M melanoma = test system: MALME-3M melanoma
# MDA-MB-231 breast = test system: MDA-MB-231 breast
# RXF 393 renal = test system: RXF 393 renal
# SF-268 CNS = test system: SF-268 CNS
# SF-295 CNS = test system: SF-295 CNS
# SF-539 CNS = test system: SF-539 CNS
# UACC-257 melanoma = test system: UACC-257 melanoma
# M14 melanoma = test system: M14 melanoma
# HCT-15 colon = test system: HCT-15 colon
# HT29 colon = test system: HT29 colon
# SNB-75 CNS = test system: SNB-75 CNS
# SNB-19 CNS = test system: SNB-19 CNS
# U251 CNS = test system: U251 CNS
# PC-3 prostate = test system: PC-3 prostate
# SK-MEL-5 melanoma = test system: SK-MEL-5 melanoma
# UACC-62 melanoma = test system: UACC-62 melanoma
# LOX IMVI melanoma = test system: LOX IMVI melanoma
# SK-MEL-28 melanoma = test system: SK-MEL-28 melanoma
SMILES,growth (DU-145 prostate),growth (K-562 leukemia),growth (MALME-3M melanoma),growth (MDA-MB-231 breast),growth (RXF 393 renal),growth (SF-268 CNS),growth (SF-295 CNS),growth (SF-539 CNS),growth (UACC-257 melanoma),growth (M14 melanoma),growth (HCT-15 colon),growth (HT29 colon),growth (SNB-75 CNS),growth (SNB-19 CNS),growth (U251 CNS),growth (PC-3 prostate),growth (SK-MEL-5 melanoma),growth (UACC-62 melanoma),growth (LOX IMVI melanoma),growth (SK-MEL-28 melanoma)
COc1cc(-c2nn(-c3cccc(NC(=O)NCCNC(=O)c4ccccc4)c3)cc2-c2ccncc2)ccc1Cl,23%,5.31% (active),-9.9% (active),25.9%,-23.4% (active),27.7%,-56.9% (active),-12.9% (active),17.1%,-5.48% (active),9.91% (active),5.63% (active),33.4%,35.3%,25.3%,6.41% (active),-72.7% (active),21.9%,2.52% (active),7.24% (active)
C(=N\Nc1ncnc2sc3c(c12)CCNC3)/c1cccc2ccccc12,100%,2.84% (active),92.6%,66%,85%,97.5%,104%,85.8%,104%,95%,18.9%,16.8%,62.5%,79.1%,83%,76.9%,97.1%,101%,50.4%,–
COc1cc2cc(Oc3ccc(NC(=O)Nc4ccc(Cl)c(Cl)c4)cc3)c(C)nc2cc1OC,24.8%,12.7%,14.9%,47.8%,22.3%,43.7%,0.689% (active),38.5%,1.38% (active),25.8%,18.9%,10.9%,22.4%,28.6%,-32.3% (active),4.12% (active),-35% (active),20.4%,23.1%,44.6%
NC1=NC(c2ccccc2)C2=C(N1)/C(=C/c1ccccc1)CCC2 (stereo unspecified),117%,76.4%,103%,101%,101%,91.7%,95%,92.8%,83.8%,61.9%,84.9%,32.2%,85.6%,97.5%,34.8%,78.7%,98.9%,77.5%,-4.8% (active),–
CC1(C)N=C(N)N=C(N)N1c1cccc(C#N)c1,46.7%,20.7%,70.7%,78.4%,50.7%,29.8%,35.3%,46.2%,73.3%,40%,33%,35.9%,77.4%,66.8%,28.5%,43.1%,52.4%,54.1%,21%,95%
CCCCN(CCCC)C(=O)[C@H](CC)[C@@H]1CC[C@@H](C)[C@@H]([C@H](C)[C@@H](O)[C@@H](C)C(=O)[C@H](CC)C2O[C@]3(C=C[C@@H](O)[C@]4(CC[C@@](C)([C@H]5CC[C@](O)(CC)[C@H](C)O5)O4)O3)[C@H](C)C[C@@H]2C)O1 (stereo partly specified),35.4%,14.1%,-15.8% (active),-25.3% (active),-3.81% (active),19.6%,-10.4% (active),16.9%,0.418% (active),14.2%,-5.99% (active),7.79% (active),-12.4% (active),15.3%,13.9%,4.26% (active),-92% (active),12.2%,2.12% (active),39.8%
COc1cc(-c2nn(-c3ccc(NC(=O)NCCCNC(=O)c4ccccc4)cc3)cc2-c2ccncc2)ccc1Cl,20.6%,12.4%,47.3%,19.1%,25.2%,37.6%,0.436% (active),-10.5% (active),63.3%,12.2%,20.3%,3.51% (active),25%,55.8%,14.9%,19.4%,-43.5% (active),51.7%,15.1%,52.1%
CCOC(=O)N/N=C/c1ccc(OC)c(OC)c1,118%,99.9%,132%,106%,101%,127%,101%,112%,106%,113%,110%,104%,106%,104%,100%,104%,101%,98.7%,102%,107%
COc1cc(/C=C2\CCCC3C2=Nc2ccccc2NC3c2cc(OC)c(OC)c(OC)c2)cc(OC)c1OC (stereo unspecified),4.98% (active),5.35% (active),-34.9% (active),24.1%,-49.6% (active),26%,-10.8% (active),35.2%,16.3%,-0.908% (active),6.11% (active),-3.94% (active),54.5%,64.4%,-11.4% (active),38.2%,-52% (active),-32.6% (active),-62% (active),29.4%
NS(=O)(=O)Oc1ccc(-c2ccc3sccc3c2)cc1,104%,96.9%,106%,90%,100%,102%,97.2%,98.9%,104%,100%,103%,107%,97.3%,101%,88.8%,96.5%,95.9%,61.6%,95.2%,97.6%
CC(=O)Nc1ccc2c(c1)C(=O)c1cccc(C(=O)O)c1-2,116%,115%,148%,112%,109%,104%,100%,106%,105%,107%,107%,115%,91%,101%,108%,99.5%,95.5%,109%,109%,97.9%
CN(C)CCOc1ccc(-c2nc3sccn3c2-c2ccnc(S(C)(=O)=O)n2)cc1,112%,102%,112%,110%,113%,117%,103%,102%,101%,112%,101%,103%,88.5%,99.1%,95.1%,87.2%,101%,105%,97.5%,–
CN1CCN(CCC(=O)Nc2cccc(-n3cc(-c4ccncc4)c(-c4ccc(Cl)c(O)c4)n3)c2)CC1,25.8%,12.8%,47.6%,-72% (active),30%,50.8%,19.3%,-4.71% (active),46.3%,12.3%,39.3%,4.91% (active),24.5%,55%,32.4%,29.3%,24.2%,46.9%,15.7%,57.7%
CCCN(CCC)C(=O)[C@H](CC)[C@@H]1CC[C@@H](C)[C@@H]([C@H](C)[C@@H](O)[C@@H](C)C(=O)[C@H](CC)C2O[C@]3(C=C[C@@H](O)[C@]4(CC[C@@](C)([C@H]5CC[C@](O)(CC)[C@H](C)O5)O4)O3)[C@H](C)C[C@@H]2C)O1 (stereo partly specified),31.5%,10.4%,-13.3% (active),-40.3% (active),-6.32% (active),24.5%,-5.79% (active),8.44% (active),8.4% (active),13.9%,-9.51% (active),7.02% (active),-12.8% (active),17.8%,21.5%,6.69% (active),-92.4% (active),14.9%,1.21% (active),–
COc1cc(CNC(=O)C2CSC3(C)c4ccccc4C(=O)N23)cc(OC)c1OC (stereo unspecified),109%,71.9%,109%,98.3%,98.7%,101%,104%,98.2%,73.8%,108%,106%,82.6%,97.5%,93%,82.7%,90%,102%,92.5%,105%,103%
CN1C(=O)C2(Nc3cc(Cl)ccc3S2)c2cc(Cl)ccc21 (stereo unspecified),104%,75.4%,113%,69.3%,106%,93.8%,99.3%,106%,101%,102%,76.7%,101%,69.2%,97.2%,93.2%,73.7%,84.9%,69.9%,78.8%,101%
